In all, about 9,900 sequences were measured (“r (bound/input frequency ratio)”: median about 0.7, highest 2% from about 6.5 on). This excerpt belongs to a sample that is enriched for the highest values.
B1: ENSMUSG00000090935.713|Synj2bp (ssRNA)
RNA: GGGAGUUCUACAGUCCGACGAUCGCUUCGAUAUCCGCAUGCUAAAGUCCAGAGCUCUGCUCUCUGAGCAUCUGCCCCAGAUACAGAGGCAGAGUAUGAAGUGGAACAUUGUUUUAUUCCUAGGUGCUCAGGACAGACUGAUCAACCUCCAGUAACAUAUGUGGUUAGUAAGUGCUUCAGCUUGUGUAGCCAUUAAUAACCAAGUCAUAGGAUUGUGAAUCUAAAAUACUCCUGGGUAAAAUUUGUAUUAGAAUGGAAAAAAAAAUGAGGGUCAGAAAGGUGAGCUAACUUCAAGUUAGAUACUCUCUUGCGGUCGCACUAGUGUGGAAUUCUCGGGUGUCAAGG
B2: ENSMUSG00000031028.410|Tub (ssRNA)
RNA: GGGAGUUCUACAGUCCGACGAUCGCUUCGAUAUCCGCAUGCUAAGAUCCCUUACCCCUCAUCCCCUCUUCUUUUUGGUCCUUGGCUGGGUAGCAAAUUGGUGAGAAGAGCAGCCUAGUCUGUAAGAGUGCAGGGCAGCUGGAACCUUAGGCAGCUCCUCUGUAUGCUACCGGCUCCACACCCUAACACUCUCCACCCUCUGCUCCAAACCAGUUCUUCUGCAGAGUGGUGAUGUUAGCUUCCCCAGCUCCUCUCCAAGUCUAGCUUUUUCUGUCCUUCUGGCUCCAAGGUGCUCUGUGUCUGUCUCUUGCGGUCGCACUAGUGUGGAAUUCUCGGGUGUCAAGG
B3: ENSMUSG00000031028.415|Tub (ssRNA)
RNA: GGGAGUUCUACAGUCCGACGAUCGCUUCGAUAUCCGCAUGCUAUUGGUCCUUGGCUGGGUAGCAAAUUGGUGAGAAGAGCAGCCUAGUCUGUAAGAGUGCAGGGCAGCUGGAACCUUAGGCAGCUCCUCUGUAUGCUACCGGCUCCACACCCUAACACUCUCCACCCUCUGCUCCAAACCAGUUCUUCUGCAGAGUGGUGAUGUUAGCUUCCCCAGCUCCUCUCCAAGUCUAGCUUUUUCUGUCCUUCUGGCUCCAAGGUGCUCUGUGUCUGUGUGUGUGUGUCUGUCUGUGUGUGUGUGUGUCUCUUGCGGUCGCACUAGUGUGGAAUUCUCGGGUGUCAAGG
B4: ENSMUSG00000031028.411|Tub (ssRNA)
RNA: GGGAGUUCUACAGUCCGACGAUCGCUUCGAUAUCCGCAUGCUACUUACCCCUCAUCCCCUCUUCUUUUUGGUCCUUGGCUGGGUAGCAAAUUGGUGAGAAGAGCAGCCUAGUCUGUAAGAGUGCAGGGCAGCUGGAACCUUAGGCAGCUCCUCUGUAUGCUACCGGCUCCACACCCUAACACUCUCCACCCUCUGCUCCAAACCAGUUCUUCUGCAGAGUGGUGAUGUUAGCUUCCCCAGCUCCUCUCCAAGUCUAGCUUUUUCUGUCCUUCUGGCUCCAAGGUGCUCUGUGUCUGUGUGUGUCUCUUGCGGUCGCACUAGUGUGGAAUUCUCGGGUGUCAAGG
B5: ENSMUSG00000031028.413|Tub (ssRNA)
RNA: GGGAGUUCUACAGUCCGACGAUCGCUUCGAUAUCCGCAUGCUACCCCUCUUCUUUUUGGUCCUUGGCUGGGUAGCAAAUUGGUGAGAAGAGCAGCCUAGUCUGUAAGAGUGCAGGGCAGCUGGAACCUUAGGCAGCUCCUCUGUAUGCUACCGGCUCCACACCCUAACACUCUCCACCCUCUGCUCCAAACCAGUUCUUCUGCAGAGUGGUGAUGUUAGCUUCCCCAGCUCCUCUCCAAGUCUAGCUUUUUCUGUCCUUCUGGCUCCAAGGUGCUCUGUGUCUGUGUGUGUGUGUCUGUCUGUCUCUUGCGGUCGCACUAGUGUGGAAUUCUCGGGUGUCAAGG
B6: ENSMUSG00000031028.412|Tub (ssRNA)
RNA: GGGAGUUCUACAGUCCGACGAUCGCUUCGAUAUCCGCAUGCUACCUCAUCCCCUCUUCUUUUUGGUCCUUGGCUGGGUAGCAAAUUGGUGAGAAGAGCAGCCUAGUCUGUAAGAGUGCAGGGCAGCUGGAACCUUAGGCAGCUCCUCUGUAUGCUACCGGCUCCACACCCUAACACUCUCCACCCUCUGCUCCAAACCAGUUCUUCUGCAGAGUGGUGAUGUUAGCUUCCCCAGCUCCUCUCCAAGUCUAGCUUUUUCUGUCCUUCUGGCUCCAAGGUGCUCUGUGUCUGUGUGUGUGUGUCUCUCUUGCGGUCGCACUAGUGUGGAAUUCUCGGGUGUCAAGG
B7: ENSMUSG00000031028.414|Tub (ssRNA)
RNA: GGGAGUUCUACAGUCCGACGAUCGCUUCGAUAUCCGCAUGCUAUUCUUUUUGGUCCUUGGCUGGGUAGCAAAUUGGUGAGAAGAGCAGCCUAGUCUGUAAGAGUGCAGGGCAGCUGGAACCUUAGGCAGCUCCUCUGUAUGCUACCGGCUCCACACCCUAACACUCUCCACCCUCUGCUCCAAACCAGUUCUUCUGCAGAGUGGUGAUGUUAGCUUCCCCAGCUCCUCUCCAAGUCUAGCUUUUUCUGUCCUUCUGGCUCCAAGGUGCUCUGUGUCUGUGUGUGUGUGUCUGUCUGUGUGUGUCUCUUGCGGUCGCACUAGUGUGGAAUUCUCGGGUGUCAAGG
B8: ENSMUSG00000043670.304|Diras1 (ssRNA)
RNA: GGGAGUUCUACAGUCCGACGAUCGCUUCGAUAUCCGCAUGCUAGUCACAAAGAGACAGAGAAGCAGAAAGAAGGCUGAAGCCAGAUGACCAAGUAGGCCGGACCCCACUGUGUUCCCUUCUGUGUGCCAGGCACAGGGAGAGCCACAGCCUGAAGCCUGAGUCUGAGCAUAGCUGAGCCCUGACCUCUAGCCAGCCCAGGGCCCCCACAGCUGCCACCUGCUCCCAAGCCCCGGGAGUGGCUCCUGGCUGGACAGGGGGUCACAGCCCUUUCUCAGGGACACACCCUGAUAGCACAAUCUCUGCUCUUGCGGUCGCACUAGUGUGGAAUUCUCGGGUGUCAAGG
B9: ENSMUSG00000029636.41|Wasf3|31:35;229:235 (ssRNA)
RNA: GGGAGUUCUACAGUCCGACGAUCGCUUCGAUAUCCGCAUGCUACACAUCCUUCUGGAUUUGUUGAGUAUUUACACACAAAUACUUAAGUGCCACAGAACACAGCACACCGUGCUGCACACCAGGAAACUCGCAGUAUUAGUGCAUCACCCUGGAACAGCAUCUUGCUUCCCUCUCAGCCGUGAGAGUCCCCUCUCCUGUCCAUCCUGAUUUGGUGGGCUUGCCACGUAUCUGCGCAGCUGCCCCACGUCAGCUCUCUGCAAGAUCACUGGCACACACACUCAGUGAUGUCUUCCAACCAGUGGCUCUUGCGGUCGCACUAGUGUGGAAUUCUCGGGUGUCAAGG
B10: ENSMUSG00000029028.57|Lrrc47 (ssRNA)
RNA: GGGAGUUCUACAGUCCGACGAUCGCUUCGAUAUCCGCAUGCUAGUAGAUCUUUGUAGGUGUAGGUAUGCUGUAGGUAUCUGGGUGUGGGUAUGCUGUAGAUGUCUGUGUAGGUGUGGAUAUGCUGUAGGUAUCUGGGUGUGCUGUAGGUGUCUGUGUGGGUGUGGGUGUGCUGUGGGUGUCUGUGUGGGUGUGCUGUAGGUGUCUGUAGGUGUGGGUAUGCUGCAGGUGUGGGUGUGCUGUAGAUCUCUAUAGGUGUGGGUGUGCUGUAGGGGUCUGUGUGGGUAUAGGUGUGGGUGUGCUGUCUCUUGCGGUCGCACUAGUGUGGAAUUCUCGGGUGUCAAGG
B11: ENSMUSG00000061578.309|Ksr2 (ssRNA)
RNA: GGGAGUUCUACAGUCCGACGAUCGCUUCGAUAUCCGCAUGCUAAAGUAAGAGAGGAGAGAGCCAGGGAGGGCUGAAGCUCUGGGACCCUGAAGUGUCCCCCGGGAACUGGGACUCACUCAUCUUCUCCUGUUUGUAGCUCAAUGACCCAGUGGGUCACAGUUCUAGGCGCUCCAAGGAAGCCAGGGGAGGGGGACUCCUCAGGAAGGAGUGACCAGUCACCUGCCUCCCAGGGUUCUGCCUUGCCCUUAAGCUAGGGUCCUUCAAGCAUCCACAGACUUAGAGUGUGGUGGUAACAUGCUUGUCUCUUGCGGUCGCACUAGUGUGGAAUUCUCGGGUGUCAAGG

target: TDP-43 (Homo sapiens, UniProt Q13148 1-414); test: RNA Bind-n-Seq with designed 260-mer pool; 25 mM Tris-HCl, 150 mM KCl, 3 mM MgCl2, BSA (printed 500 mg/mL), 20 units/mL SUPERase IN; pH not stated; 500 nM RNA pool, 1 h, 4 C; TDP-43 5, 50, 500 nM; high values mean tight binding; details: protein: recombinant; tags: SBP (GST cleaved off with PreScission; pGEX-GST-SBP)
Procedure, shortened: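 Recombinant SBP-tagged TDP-43 at 5, 50 or 500 nM was captured on streptavidin beads, then incubated 1 h at 4 °C with 500 nM of an in vitro-transcribed 260-nt 3′ UTR oligo pool in 25 mM Tris-HCl, 150 mM KCl, 3 mM MgCl2, BSA and SUPERase IN. Bound RNA was washed, eluted with biotin, reverse transcribed, PCR-amplified and sequenced. Binding is R, each oligo's mapped-read-normalized abundance in the bound sample divided by its abundance in input. Duplicates used two independent protein batches.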

Sequence of TDP-43 (Q13148 whole entry): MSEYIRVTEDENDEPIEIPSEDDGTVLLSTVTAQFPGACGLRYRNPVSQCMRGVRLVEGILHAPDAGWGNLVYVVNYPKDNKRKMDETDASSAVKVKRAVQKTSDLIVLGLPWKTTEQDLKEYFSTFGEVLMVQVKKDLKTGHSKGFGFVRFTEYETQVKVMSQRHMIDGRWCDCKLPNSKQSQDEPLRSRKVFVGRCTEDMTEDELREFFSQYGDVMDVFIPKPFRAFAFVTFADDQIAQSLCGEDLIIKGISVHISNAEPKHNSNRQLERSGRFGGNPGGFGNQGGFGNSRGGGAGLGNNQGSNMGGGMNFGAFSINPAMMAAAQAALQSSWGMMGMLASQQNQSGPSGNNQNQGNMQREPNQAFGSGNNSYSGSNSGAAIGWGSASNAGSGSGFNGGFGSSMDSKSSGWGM

Binder | binding signal
B1 | 1.85 R (bound/input frequency ratio)
B2 | 1.11 R (bound/input frequency ratio)
B3 | 6.65 R (bound/input frequency ratio)
B4 | 1.34 R (bound/input frequency ratio)
B5 | 3.56 R (bound/input frequency ratio)
B6 | 2.36 R (bound/input frequency ratio)
B7 | 6.55 R (bound/input frequency ratio)
B8 | 0.472 R (bound/input frequency ratio)
B9 | 0.406 R (bound/input frequency ratio)
B10 | 6.24 R (bound/input frequency ratio)
B11 | 1.33 R (bound/input frequency ratio)

Source: paper PMC12864922, “TDP-43 directly inhibits mRNA accumulation in neurites through modulation of mRNA stability”
